# Unmarked numbers belong to inactive results. The list shows a part of the results. Calls of active or inactive are those of the source.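 Rule for the calls, unless noted: active = inhibition above the hit cutoff set in the earlier primary screen (cut at about 27% in these data); inactive = the rest.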
# What was measured:
# [1] = target: Protein phosphatase methylesterase 1 (Homo sapiens) (UniProt Q9Y570); experiment: PME-1 inhibitor activity retest, confirmation, biochemical, fluorescence polarization, FP-Rh probe, triplicate (AID 2171); details: recombinant PME-1, FP-Rh probe fluorescence polarization; at 5.9 µM; stronger effect = higher value;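 note: 0% = enzyme with DMSO and 100% = wells lacking PME-1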
# [2] = target: Glutathione S-transferase omega-1 (Homo sapiens) (UniProt P78417); experiment: GSTO1 inhibitor hit confirmation, counter-screen for RBBP9 inhibitor project, biochemical, fluorescence polarization, triplicate (AID 2176;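 active = inhibition above the primary screen's cutoff, its mean inhibition plus 3 SD, cut at about 35% in these data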;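 note: loss of polarization as inhibitors block binding of rhodamine sulfonate ester activity probe; 0% = GSTO1 with DMSO and 100% = wells lacking GSTO1 enzyme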); details: recombinant GSTO1, probe fluorescence polarization; at 5.96 µM; stronger effect = higher value
# [3] = target: Protein-arginine deiminase type-4 (Homo sapiens) (UniProt Q9UM07); experiment: human PAD4 inhibitors, confirmation, biochemical, fluorescence polarization (AID 488796;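 active = mean inhibition across replicates above the hit cutoff set by the earlier primary screen, cut at about 15% in these data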;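 note: inhibitors block active-site labeling by the probe so polarization falls; 0% = PAD4 with probe and DMSO and 100% = probe without PAD4 enzyme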); details: recombinant PAD4, RCA probe fluorescence polarization; at 6.36 µM; stronger effect = higher value
# [4] = target: Platelet-activating factor acetylhydrolase IB subunit alpha1 (Homo sapiens) (UniProt Q15102); experiment: PAFAH1B3 enzyme inhibitors, confirmation, biochemical, fluorescence polarization, human (AID 493032;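 active = average inhibition over triplicate runs above the hit cutoff set in the earlier primary screen, cut at about 25% in these data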;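 note: 0% = enzyme with DMSO and 100% = wells lacking PAFAH1B3 protein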); details: recombinant PAFAH1B3, FP-Rh activity-based probe, at 3.39 µM, stronger effect = higher value
# [5] = system: HIV-1 integrase (multimerization); experiment: HIV-1 IN multimer formation enhancers, counter-screen for LEDGF/p75 integration inhibitor project, biochemical, TR-FRET (AID 1053131; in the data active = activation above about 8.9%); details: TR-FRET HIV-1 integrase multimerization, at 7.7 µM, stronger effect = higher value
# [6] = TR-FRET optical interference artefacts, confirmation, artefact control for LEDGF/p75-dependent integration inhibitor project, biochemical, HIV-1 IN multimerization (AID 1053135;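 active = inhibition above the mean over all tested compounds plus 3 SD, which no compound reached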;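 note: 0% = integrase with antibodies and DMSO and 100% = antibodies without integrase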); details: TR-FRET optical interference counterscreen, at 7.7 µM, stronger effect = higher value
# [7] = system: HIV-1 integrase / human LEDGF/p75 complex; experiment: inhibitors of HIV-1 IN-LEDGF/p75 DNA integration, confirmation, biochemical, TR-FRET (AID 1053136; in the data active = inhibition above about 14%); details: TR-FRET LEDGF/p75-dependent HIV-1 integration, at 3.7 µM, stronger effect = higher value
# [8] = target: Nuclear receptor coactivator 3 (Homo sapiens) (UniProt Q9Y6Q9); experiment: SRC3 coactivator transcriptional activity inhibitors, confirmation, cell-based, luminescence, quadruplicate (AID 588792;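 active = mean inhibition over 43.08%, the solvent-only control mean plus 3 SD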;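 note: 0% = DMSO treated cells and 100% = gossypol at 36 µM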); details: HEK293 GAL4-SRC3 luciferase reporter, at 3.6 µM, stronger effect = higher value
# [9] = system: transactivating tegument protein VP16 (Human herpesvirus 1), Gal4-VP16 luciferase reporter; experiment: VP16 transactivation inhibitors, counter-screen for SRC3 inhibitor project, cell-based, luminescence, high throughput (AID 588794; in the data active = inhibition above about 30%); details: mammalian cells, VP16-driven luciferase reporter luminescence; at 3.6 µM; stronger effect = higher value
# [10] = target: (Lyso)-N-acylphosphatidylethanolamine lipase (Mus musculus) (UniProt Q8VD66); experiment: ABHD4 inhibitors, retest, confirmation, biochemical, fluorescence polarization, mouse (AID 720658;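 active = mean inhibition across replicates above the hit cutoff set in the primary screen, cut at about 30% in these data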;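 note: 0% = wild-type ABHD4 with DMSO and 100% = catalytically dead S159A mutant with DMSO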); details: purified mABHD4, FP-Rh probe fluorescence polarization; at 8.92 µM; stronger effect = higher value
# [11] = system: TLR4-MyD88 interaction (human), BLA complementation; experiment: TLR4-MyD88 association inhibitors, retest, confirmation, cell-based, HeLa CL3-4, BLA complementation, FRET ratio (AID 941;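 active = mean inhibition across three repeat runs above about 25% carried over from the earlier screen, limit read from the data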;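 note: plate controls were DMSO only for no effect and clavulanic acid blocking BLA at full dose for full effect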); details: CCF4 FRET ratio, at 8.4 µM, stronger effect = higher value
# [12] = inhibitors of full-length beta-lactamase reporter, confirmation, artefact control for TLR4-MyD88 binding inhibitor project, cell-based, HeLa, full-length BLA, CCF4 FRET ratio (AID 1237;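 active = mean inhibition over three repeats above about 26% taken from the earlier screen, limit read from the data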;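 note: HeLa cells stably expressing beta-lactamase reporter as counterscreen for TLR4-MyD88 inhibitors; 0% = DMSO and 100% = clavulanic acid full inhibition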); details: at 8.4 µM, stronger effect = higher value
# [13] = target: Bcl-2-like protein 1 (Homo sapiens) (UniProt Q07817); experiment: Bcl-xL inhibitors blocking Bim BH3 binding, confirmation, counter-screen for MCL1 inhibitor project, biochemical, fluorescence polarization (AID 2166;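 active = inhibition above a cutoff equal to the mean inhibition of all tested compounds plus 3 SD, cut at about 30% in these data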); details: GST-Bcl-xL / FITC-Bim BH3 peptide FP binding; at 10.9 µM; stronger effect = higher value
# [14] = target: Induced myeloid leukemia cell differentiation protein Mcl-1 (Homo sapiens) (UniProt Q07820); experiment: inhibitors of MCL1 binding to BIM-BH3, confirmation, biochemical, fluorescence polarization, triplicate (AID 2168;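 active = inhibition above the average of all tested compounds plus 3 SD, cut at about 40% in these data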;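 note: 0% = DMSO wells and 100% = unlabeled Bim-BH3 control peptide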); details: GST-MCL1 / FITC-Bim-BH3 fluorescence polarization; at 10.9 µM; stronger effect = higher value
# [15] = target: Platelet-activating factor acetylhydrolase (Homo sapiens) (UniProt Q13093); experiment: pPAFAH (PLA2G7) enzyme inhibitors, confirmation, biochemical, fluorescence polarization, human (AID 463230;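 active = mean inhibition of the triplicate above the hit cutoff set for the earlier primary screen, cut at about 25% in these data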;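 note: 0% = enzyme with DMSO and 100% = wells lacking pPAFAH enzyme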); details: recombinant pPAFAH, FP-Rh probe fluorescence polarization; at 3.39 µM; stronger effect = higher value
# [16] = target: Peroxisome proliferator-activated receptor gamma (Homo sapiens) (UniProt P37231); experiment: agonists of PPARgamma SRC-2 coactivator recruitment, confirmation, biochemical, HTS (AID 1297; in the data active = activation above about 22%;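 note: 0% = vehicle alone and 100% = reference agonist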); details: biochemical SRC-2 recruitment by PPARgamma; at 8 µM; stronger effect = higher value
# [17] = target: Peroxisome proliferator-activated receptor gamma (Homo sapiens) (UniProt P37231); experiment: PPARgamma agonists recruiting SRC-1 coactivator, confirmation, biochemical (AID 1300; in the data active = activation above about 20%;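 note: 0% = vehicle wells and 100% = reference agonist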); details: PPARgamma–SRC-1 coactivator recruitment biochemical assay; at 8 µM; stronger effect = higher value
# [18] = target: Peroxisome proliferator-activated receptor gamma (Homo sapiens) + Nuclear receptor coactivator 3 (Homo sapiens) (UniProt P37231+Q9Y6Q9); experiment: PPARgamma-driven SRC-3 coactivator recruitment agonists, confirmation, biochemical (AID 1301; in the data active = activation above about 24%;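 note: 0% = vehicle wells and 100% = reference agonist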); details: biochemical PPARgamma-SRC-3 coactivator recruitment, agonist mode; at 8 µM; stronger effect = higher value
# Sequence of Protein phosphatase methylesterase 1 (Homo sapiens) (Q9Y570 whole entry, looked up): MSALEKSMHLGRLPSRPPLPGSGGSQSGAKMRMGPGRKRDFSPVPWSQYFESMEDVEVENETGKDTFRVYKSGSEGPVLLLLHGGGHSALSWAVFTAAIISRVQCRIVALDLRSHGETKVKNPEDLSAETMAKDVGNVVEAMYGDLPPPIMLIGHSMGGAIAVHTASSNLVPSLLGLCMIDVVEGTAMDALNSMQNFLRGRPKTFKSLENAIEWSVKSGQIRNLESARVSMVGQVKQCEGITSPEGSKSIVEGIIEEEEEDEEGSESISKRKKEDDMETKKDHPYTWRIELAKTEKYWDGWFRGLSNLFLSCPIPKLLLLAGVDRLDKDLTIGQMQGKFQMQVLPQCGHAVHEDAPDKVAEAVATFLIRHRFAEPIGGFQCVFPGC
# Sequence of (Lyso)-N-acylphosphatidylethanolamine lipase (Mus musculus) (Q8VD66 whole entry, looked up): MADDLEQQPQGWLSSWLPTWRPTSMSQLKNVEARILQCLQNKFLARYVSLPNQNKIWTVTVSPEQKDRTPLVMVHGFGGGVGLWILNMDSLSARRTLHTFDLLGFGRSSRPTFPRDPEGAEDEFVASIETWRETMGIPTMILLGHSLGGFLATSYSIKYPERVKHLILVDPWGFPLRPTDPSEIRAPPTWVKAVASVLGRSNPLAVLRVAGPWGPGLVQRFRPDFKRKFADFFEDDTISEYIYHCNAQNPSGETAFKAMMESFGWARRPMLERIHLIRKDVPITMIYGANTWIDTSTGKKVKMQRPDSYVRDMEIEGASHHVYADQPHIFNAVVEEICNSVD
# Sequence of Platelet-activating factor acetylhydrolase (Homo sapiens) (Q13093 whole entry, looked up): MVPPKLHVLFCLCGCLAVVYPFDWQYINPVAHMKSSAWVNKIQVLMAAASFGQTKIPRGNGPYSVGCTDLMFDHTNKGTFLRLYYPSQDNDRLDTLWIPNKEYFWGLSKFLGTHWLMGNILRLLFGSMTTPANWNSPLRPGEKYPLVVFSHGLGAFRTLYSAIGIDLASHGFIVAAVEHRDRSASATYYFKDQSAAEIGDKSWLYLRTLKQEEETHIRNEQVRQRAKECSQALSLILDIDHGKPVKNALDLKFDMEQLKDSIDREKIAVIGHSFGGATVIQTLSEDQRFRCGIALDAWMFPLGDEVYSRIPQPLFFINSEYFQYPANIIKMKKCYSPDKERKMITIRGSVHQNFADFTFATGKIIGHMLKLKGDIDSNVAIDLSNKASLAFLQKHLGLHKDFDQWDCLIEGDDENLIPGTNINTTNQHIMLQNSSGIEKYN
# Sequence of Bcl-2-like protein 1 (Homo sapiens) (Q07817 whole entry, looked up): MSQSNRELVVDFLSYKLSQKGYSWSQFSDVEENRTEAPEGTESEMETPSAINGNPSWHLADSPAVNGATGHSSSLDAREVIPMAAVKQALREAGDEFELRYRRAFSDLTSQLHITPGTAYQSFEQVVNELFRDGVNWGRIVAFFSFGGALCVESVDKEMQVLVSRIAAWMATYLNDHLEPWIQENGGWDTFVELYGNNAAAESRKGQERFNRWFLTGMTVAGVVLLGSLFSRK
# Sequence of Induced myeloid leukemia cell differentiation protein Mcl-1 (Homo sapiens) (Q07820 whole entry, looked up): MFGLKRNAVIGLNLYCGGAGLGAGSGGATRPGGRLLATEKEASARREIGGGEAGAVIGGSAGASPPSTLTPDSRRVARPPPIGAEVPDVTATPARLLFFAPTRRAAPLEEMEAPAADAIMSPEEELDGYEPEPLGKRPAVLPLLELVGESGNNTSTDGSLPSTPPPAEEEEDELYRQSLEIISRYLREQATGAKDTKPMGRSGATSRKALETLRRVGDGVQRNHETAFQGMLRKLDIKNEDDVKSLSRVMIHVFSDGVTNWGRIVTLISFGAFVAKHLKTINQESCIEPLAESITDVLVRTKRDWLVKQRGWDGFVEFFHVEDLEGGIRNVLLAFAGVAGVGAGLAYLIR
# Sequence of Peroxisome proliferator-activated receptor gamma (Homo sapiens) (P37231 whole entry, looked up): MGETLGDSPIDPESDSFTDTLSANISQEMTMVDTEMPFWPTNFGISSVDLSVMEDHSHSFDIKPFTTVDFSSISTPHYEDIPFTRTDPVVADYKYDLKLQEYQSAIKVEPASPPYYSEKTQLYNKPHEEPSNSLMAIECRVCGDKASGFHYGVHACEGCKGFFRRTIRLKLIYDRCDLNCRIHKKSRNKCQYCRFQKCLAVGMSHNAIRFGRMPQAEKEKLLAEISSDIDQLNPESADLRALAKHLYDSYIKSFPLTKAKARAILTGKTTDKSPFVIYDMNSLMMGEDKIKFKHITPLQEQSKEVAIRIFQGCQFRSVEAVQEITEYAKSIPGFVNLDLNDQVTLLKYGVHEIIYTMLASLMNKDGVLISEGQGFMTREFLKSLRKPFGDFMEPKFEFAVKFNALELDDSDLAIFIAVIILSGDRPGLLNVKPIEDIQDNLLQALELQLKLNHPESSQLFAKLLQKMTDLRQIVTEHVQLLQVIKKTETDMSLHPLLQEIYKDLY
# Sequence of Nuclear receptor coactivator 3 (Homo sapiens) (Q9Y6Q9 whole entry, looked up, the tested form may be a part): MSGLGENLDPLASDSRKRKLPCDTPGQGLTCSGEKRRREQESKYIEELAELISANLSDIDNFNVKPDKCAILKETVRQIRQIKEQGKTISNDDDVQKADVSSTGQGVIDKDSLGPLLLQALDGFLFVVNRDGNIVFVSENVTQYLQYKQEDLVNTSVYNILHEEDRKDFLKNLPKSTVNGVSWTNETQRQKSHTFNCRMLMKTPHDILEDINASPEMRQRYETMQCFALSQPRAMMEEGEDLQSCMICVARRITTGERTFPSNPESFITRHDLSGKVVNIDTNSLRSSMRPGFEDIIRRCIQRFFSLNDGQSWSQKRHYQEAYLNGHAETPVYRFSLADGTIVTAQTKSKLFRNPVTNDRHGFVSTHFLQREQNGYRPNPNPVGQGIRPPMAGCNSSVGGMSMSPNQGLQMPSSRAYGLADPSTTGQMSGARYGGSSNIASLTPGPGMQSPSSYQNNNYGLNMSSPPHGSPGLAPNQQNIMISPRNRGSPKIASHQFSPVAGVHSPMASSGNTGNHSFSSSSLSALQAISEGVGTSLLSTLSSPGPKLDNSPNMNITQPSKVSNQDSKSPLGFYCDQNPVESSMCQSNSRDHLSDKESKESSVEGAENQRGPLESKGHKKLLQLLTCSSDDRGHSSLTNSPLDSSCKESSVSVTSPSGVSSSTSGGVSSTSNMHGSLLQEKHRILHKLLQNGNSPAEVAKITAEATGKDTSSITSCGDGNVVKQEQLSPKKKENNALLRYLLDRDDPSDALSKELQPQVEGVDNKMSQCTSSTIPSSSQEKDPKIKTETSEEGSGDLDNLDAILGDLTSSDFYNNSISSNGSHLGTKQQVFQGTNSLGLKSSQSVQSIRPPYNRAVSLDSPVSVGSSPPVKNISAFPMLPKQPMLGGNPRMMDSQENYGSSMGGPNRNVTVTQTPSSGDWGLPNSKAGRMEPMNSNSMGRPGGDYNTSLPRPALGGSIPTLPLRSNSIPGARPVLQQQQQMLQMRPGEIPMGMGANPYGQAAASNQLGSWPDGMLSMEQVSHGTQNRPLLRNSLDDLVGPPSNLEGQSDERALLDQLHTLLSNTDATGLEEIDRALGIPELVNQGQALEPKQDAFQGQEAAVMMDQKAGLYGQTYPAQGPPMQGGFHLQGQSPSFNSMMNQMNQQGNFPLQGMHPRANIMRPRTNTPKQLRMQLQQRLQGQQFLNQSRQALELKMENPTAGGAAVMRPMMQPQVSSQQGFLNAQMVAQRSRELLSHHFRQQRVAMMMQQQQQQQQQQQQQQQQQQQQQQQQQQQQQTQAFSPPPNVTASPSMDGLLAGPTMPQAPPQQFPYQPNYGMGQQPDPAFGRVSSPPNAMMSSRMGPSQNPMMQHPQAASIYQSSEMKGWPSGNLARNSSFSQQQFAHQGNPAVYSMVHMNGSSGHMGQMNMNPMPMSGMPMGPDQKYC
# Sequence of Glutathione S-transferase omega-1 (Homo sapiens) (P78417 whole entry, looked up): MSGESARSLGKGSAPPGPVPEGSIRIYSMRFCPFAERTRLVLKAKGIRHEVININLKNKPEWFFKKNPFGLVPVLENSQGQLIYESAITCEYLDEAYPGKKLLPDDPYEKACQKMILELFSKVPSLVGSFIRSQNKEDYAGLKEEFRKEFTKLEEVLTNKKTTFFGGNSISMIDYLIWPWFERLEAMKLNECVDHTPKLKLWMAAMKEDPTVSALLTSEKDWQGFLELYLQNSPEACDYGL
# Sequence of Platelet-activating factor acetylhydrolase IB subunit alpha1 (Homo sapiens) (Q15102 whole entry, looked up): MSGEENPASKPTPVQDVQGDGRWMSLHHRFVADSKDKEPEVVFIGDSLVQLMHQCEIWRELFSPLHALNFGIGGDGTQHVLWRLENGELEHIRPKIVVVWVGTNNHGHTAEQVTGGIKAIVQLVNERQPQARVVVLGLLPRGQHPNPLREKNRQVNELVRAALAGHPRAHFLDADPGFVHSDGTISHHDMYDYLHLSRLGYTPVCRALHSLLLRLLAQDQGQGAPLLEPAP
# Sequence of Protein-arginine deiminase type-4 (Homo sapiens) (Q9UM07 whole entry, looked up): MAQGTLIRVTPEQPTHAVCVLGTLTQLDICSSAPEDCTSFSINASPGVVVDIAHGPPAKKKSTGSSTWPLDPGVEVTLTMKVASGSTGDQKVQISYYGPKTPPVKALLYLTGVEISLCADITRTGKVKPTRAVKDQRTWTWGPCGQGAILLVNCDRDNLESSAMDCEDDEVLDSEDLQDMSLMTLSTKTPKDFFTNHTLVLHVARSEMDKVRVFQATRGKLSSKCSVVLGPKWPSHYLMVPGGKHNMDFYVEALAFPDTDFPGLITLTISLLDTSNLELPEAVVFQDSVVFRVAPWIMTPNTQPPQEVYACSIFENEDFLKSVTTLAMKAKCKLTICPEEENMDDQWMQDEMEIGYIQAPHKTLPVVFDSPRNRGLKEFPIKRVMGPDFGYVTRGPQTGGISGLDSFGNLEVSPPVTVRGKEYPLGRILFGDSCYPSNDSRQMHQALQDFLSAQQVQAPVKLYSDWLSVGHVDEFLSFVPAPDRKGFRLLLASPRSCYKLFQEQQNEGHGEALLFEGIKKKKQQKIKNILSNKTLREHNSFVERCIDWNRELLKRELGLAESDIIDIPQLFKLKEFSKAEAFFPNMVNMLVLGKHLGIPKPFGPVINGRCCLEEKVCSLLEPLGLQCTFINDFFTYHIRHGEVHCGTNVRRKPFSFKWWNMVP
smiles,measurement,setting,value
CCN(CC)S(=O)(=O)c1cc(NC(=O)C(C)N2CC=C(c3ccccc3)CC2)ccc1C (stereo unspecified),inhibition,[1],43.7% (active)
COC(=O)c1nc(-c2ccc3c(n2)C(=O)C(N)=C(OC)C3=O)c(N)c(-c2ccc(OC)c(OC)c2O)c1C,inhibition,[1],67.4% (active)
CCOC(=O)c1c(N)n(Cc2ccccc2)c2nc3ccccc3nc12,inhibition,[2],13.8%
same,inhibition,[3],-4.66%
same,inhibition,[4],8.51%
same,activation,[5],-0.51%
same,inhibition,[6],2.59%
same,inhibition,[7],-1.64%
CCOc1cccc(=NC2CCCCC2)c2c(C)[nH]c(C)c12,inhibition,[8],21.3%
same,inhibition,[9],20.1%
same,inhibition,[10],16.3%
same,activation,[5],0.2%
same,inhibition,[6],-0.97%
same,inhibition,[7],-1.3%
COc1ccc(CN2CCN(c3ccccc3F)CC2)c(OC)c1,inhibition,[11],-8.64%
same,inhibition,[12],4.55%
CC(C)CCOP(N)(=O)Oc1ccccc1Cl (stereo unspecified),inhibition,[1],42.3% (active)
Nc1c(C(=O)NCc2ccco2)c2nc3ccccc3nc2n1CCN1CCOCC1,inhibition,[1],7.2%
COc1ccc(N2C(=O)/C(=C/c3ccco3)C(=O)NC2=S)cc1,inhibition,[13],50.7% (active)
same,inhibition,[14],55.3% (active)
same,inhibition,[15],17.3%
CC(=O)c1ccc2c(c1)C1C(Cl)C(Sc3ccccc3[N+](=O)[O-])CC1C(c1ccccc1[N+](=O)[O-])N2 (stereo unspecified),inhibition,[1],20.4%
O=c1[nH]c(=S)[nH]c(O)c1N=Nc1cc(S(=O)(=O)Nc2ccc(Cl)cc2)ccc1Cl,inhibition,[1],40.5% (active)
COc1cccc(OC)c1C1=NCC(=O)Nc2c1oc1ccc(Br)cc21,inhibition,[1],52.8% (active)
O=C(CF)NC(Nc1cccc2cccnc12)C(Cl)(Cl)Cl (stereo unspecified),inhibition,[1],53% (active)
COc1cc(-n2c(=S)[nH]c3ccc(C)cc3c2=O)c(Cl)cc1Cl,activation,[16],24.6% (active)
same,activation,[17],12.2%
same,activation,[18],12.4%
same,inhibition,[10],37.6% (active)
O=P(CCl)(Nc1ccccc1)C(Cl)(Cl)Cl (stereo unspecified),inhibition,[1],45.2% (active)
Cc1ccc(S(=O)(=O)N2CCCCC2)cc1NC(=O)CN1CC=C(c2ccccc2)CC1,inhibition,[1],85.5% (active)
Oc1ccc(/C=N/NP(=S)(c2ccccc2)c2ccccc2)c(O)c1O,inhibition,[1],-8.43%
NP(=O)(OCCCCc1ccccc1)Oc1ccccc1Cl (stereo unspecified),inhibition,[1],47.4% (active)
CCOC(=O)c1c(NS(=O)(=O)c2ccccc2)n(CCCOC)c2nc3ccccc3nc12,inhibition,[1],0.94%
O=C1NC(=O)N(Cc2ccco2)C(=O)/C1=C\c1ccc(-c2ccc(F)cc2)o1,activation,[5],1.86%
same,inhibition,[6],-6.88%
same,inhibition,[7],11.9%
C[n+]1c(-c2ccccc2)c2cc(N)ccc2c2ccc(N)cc21,inhibition,[1],83.5% (active)
O=C1NC(=O)N(c2ccccc2)C(=O)/C1=C/c1ccc([N+](=O)[O-])s1,inhibition,[13],36.9% (active)
same,inhibition,[14],66.3% (active)
same,inhibition,[15],44% (active)

# — PubChem BioAssay
